Structures are written as SMILES.

One assay deals with Left-right determination factor 2 (Homo sapiens) (UniProt O00292). Description: LEFTY2 binders on small-molecule microarrays, primary screen, biochemical, small-molecule microarray, 635 nm fluorescence scan (AID 1110). The following applies: LEFTY2 binding, higher = more signal.
Chain of Left-right determination factor 2 (Homo sapiens) (O00292 whole entry, looked up): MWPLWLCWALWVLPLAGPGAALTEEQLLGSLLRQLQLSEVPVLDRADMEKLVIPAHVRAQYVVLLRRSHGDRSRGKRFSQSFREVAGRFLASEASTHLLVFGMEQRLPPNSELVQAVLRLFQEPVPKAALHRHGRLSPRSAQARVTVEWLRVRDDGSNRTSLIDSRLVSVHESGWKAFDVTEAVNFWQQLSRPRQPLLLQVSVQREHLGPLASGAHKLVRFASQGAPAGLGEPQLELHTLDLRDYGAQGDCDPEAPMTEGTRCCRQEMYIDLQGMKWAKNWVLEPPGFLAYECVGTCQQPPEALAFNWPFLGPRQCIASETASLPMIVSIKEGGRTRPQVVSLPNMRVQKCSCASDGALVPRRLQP
Compound `COc1ccc(-c2cc3c(c(CCc4ccccc4)n2)[Si](C(C)C)(C(C)C)OC3)cn1` came in with a composite z-score of 0.209.
On to `C=CCOC(=O)[C@H]1[C@@H]2C(=O)O[C@@H](c3ccccc3)[C@@H](c3ccccc3)N2[C@@H](c2ccc(OCCOC(=O)[C@@H]3C[C@@H]4C(=O)N[C@@H](CCCCNC(C)=O)C(=O)N4[C@@H]3c3ccc(O)cc3)cc2)[C@]12C(=O)Nc1ccc(I)cc12`, for which the composite z-score was determined as 0.637.
The same measure, in the same setting: as for `COc1ccc(CCNC(=O)[C@@]2(Sc3ccc(C)cc3)CC(=O)N(C3Cc4ccccc4C3)[C@@H]2c2ccc(CO)cc2)cc1`, the figure is 1.25; as for `COCCCNC(=O)[C@@]1(Sc2ccc(C)cc2)CC(=O)N(C2CCCCC2)[C@@H]1c1ccc(CO)cc1`, -0.942.
`COCCCNC(=O)[C@]1(CCS(=O)(=O)c2ccccc2)N=C(c2ccc(OCCCO)cc2)O[C@@H]1c1ccccc1N=[N+]=[N-]` showed a composite z-score of -0.0904.
Compound `CN(C)CCCNC(=O)[C@@H]1c2ccccc2C(=O)N(Cc2ccccc2Cl)[C@H]1c1ccc(CO)cc1` had a composite z-score of -0.505.
Still for that read-out and setting: for `CO[C@H]1O[C@H](CO)[C@@H](OC(=O)Nc2ccccc2-c2ccccc2)[C@H](OC(=O)Nc2ccc3c(c2)OCO3)[C@H]1OC(=O)Nc1ccc2c(c1)OCO2` the value was 0.395.
Compound `CCCCCCCCCCC(O)C1C=CC2C(=O)N(C)C(=O)C2N1NC(=O)OC(C)(C)C` (stereo not drawn) registered a composite z-score of 0.186.

Another assay has as its target Calmodulin-1 (Homo sapiens) (UniProt P0DP23). Description: CALM1 binders on microarrays, EGTA buffer, profiling panel, biochemical, small-molecule microarray, Cy5-labelled CALM1 (AID 1111).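 Note: labelled calmodulin applied in Tris saline Tween buffer holding calcium plus EGTA and DTT.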 The following applies: Cy5-CALM1 binding fluorescence, higher = more signal.
In turn, `COC(=O)c1nc2oc1CC[C@@H](CO)NC(=O)N(C)Cc1cnnn1C[C@H](Cc1ccccc1)NC2=O` came in with a composite z-score of -0.677.
The same measure, in the same setting: for `CCOC(=O)C1=CC[C@@H](c2cccc(Cl)c2)N(S(=O)(=O)c2ccc(C)cc2)C1` the value was 1.06; for `C=C(COC)/C(=C/C[C@H](OC(=O)c1ccncc1)c1ccccc1OCCO)c1cnc2ccccc2c1`, -0.158; for `C[C@@H]1ON(c2ccc(C(=O)OC(C)(C)C)cc2)[C@H](c2ccc(O)cc2)[C@H]1C(=O)N1C(=O)OC[C@H]1Cc1ccccc1`, 1.35.
The same measure, in the same setting: as for `CC(C)N1C(=O)C[C@@](C(=O)NCCCN(C)C)(c2ccc([N+](=O)[O-])cc2)[C@H]1c1ccc(CO)cc1`, the figure is -0.194; as for `COC(=O)C(CC#Cc1ccc2c(c1)[C@]1(C(=O)N2)[C@H](C(=O)N2CCN(c3ncccn3)CC2)[C@H]2C(=O)O[C@H](c3ccccc3)[C@H](c3ccccc3)N2[C@@H]1c1ccc(OCCO)cc1)C(=O)OC`, 0.918.
Still for that read-out and setting: for `CN(C)CCCNC(=O)[C@@]1(C)c2ccccc2C(=O)N(Cc2ccccc2)[C@H]1c1ccc(CO)cc1` the value was -1.06; for `CC(C)C(=C=CC[C@H](O)c1cccc(OCCO)c1)C[C@H](O)c1cc(Cl)cc(Cl)c1O`, -0.0005.
`COCCCNC(=O)[C@@]1(Cc2ccccc2N=[N+]=[N-])N=C(c2ccc(OCCCO)cc2)O[C@H]1c1ccccc1` gave a composite z-score of 0.906.
As to `COc1ccc([Si](C)(C)[C@@H]2[C@@H](CC(=O)N3Cc4ccccc4C[C@H]3CO)O[C@]3(C(=O)N(Cc4cccc(N5C(=O)c6cccc7cccc5c67)c4)c4ccccc43)[C@H]2C)cc1`, the composite z-score was determined as 0.937.
In turn, `COc1ccc([Si](C)(C)[C@@H]2[C@@H](CC(=O)N(CCO)Cc3ccccc3)O[C@]3(C(=O)N(Cc4cccc(N5CCOC5=O)c4)c4ccccc43)[C@H]2C)cc1` registered a composite z-score of -0.561.
The same measure, in the same setting: as for `CC(=O)c1ccc(C(O)C2C=CC3C(=O)N(c4ccccc4)C(=O)C3N2Nc2ccc(C#N)cc2)cc1` (stereo not drawn), the figure is 1.11; as for `COC1OC[C@]2(C)[C@H]3C4=C(CN2C(=O)OC(C)(C)C)[C@H](C)C(CO)C(CO)C4CC[C@@H]13` (stereo partly drawn), 2.62.
`COCCCNC(=O)[C@@]1(Cc2ccccc2CN=[N+]=[N-])N=C(c2ccc(OCCCO)cc2)O[C@H]1c1ccccc1` returned a composite z-score of 1.34.
`COc1cc(CO)cc(I)c1O[C@H]1C=C(C(=O)NCCO)C[C@@H](NCc2ccc(F)cc2)[C@@H]1O`: the composite z-score is 0.433.
In the case of `C=CCC(OC(C)=O)[C@@H]1[C@@H](N(Cc2cccc3ccccc23)C(=O)Cc2ccc(F)cc2)c2cc(OCCCO)ccc2N1C(=O)c1ccc2ccccc2n1` (stereo partly drawn), the composite z-score worked out at 0.304.
Compound `[N-]=[N+]=Nc1ccccc1[C@H]1OC(c2ccc(OCCCO)cc2)=N[C@@]1(Cc1ccccc1)C(=O)N1CCCCC1` came in with a composite z-score of 1.53.
Still for that read-out and setting: as for `O=C(NCc1ccccc1)[C@@H]1c2ccccc2C(=O)N(Cc2ccccc2C(F)(F)F)[C@H]1c1ccc(CO)cc1`, the figure is -0.526; as for `CC=CC(O)C1C=CC2C(=O)N(c3ccccc3)C(=O)C2N1Nc1ccccc1F` (stereo not drawn), 0.416.
The same measure, in the same setting: as for `O=C1O[C@H](c2ccccc2)[C@H](c2ccccc2)N2[C@H]1[C@@H](C(=O)O)[C@]1(C(=O)Nc3ccc(C#CC4=CCCCC4)cc31)[C@H]2c1ccc(O)cc1`, the figure is -0.461.

These data come from PubChem BioAssay.
